Only some compounds are listed: those with a hit (about 10% of all), similar ones and a draw of the others.
G9a block = inhibitors of human histone lysine methyltransferase G9a | G9a H3K9 monomethylation, AlphaScreen, 2 h | Q96KQ7 | Potency, µM (series often up to 102 µM), for inactives: at the top dose activity, negative = inhibition, usual class: inhibitors | actives 8.8% (n = 350,000) | AID 504332; note: % is set by controls: 0 for no effect and ±100 for the full control effect; nearly all actives have a fitted effect of over 75% in size
Target sequence (Q96KQ7 913-1193 limits assumed): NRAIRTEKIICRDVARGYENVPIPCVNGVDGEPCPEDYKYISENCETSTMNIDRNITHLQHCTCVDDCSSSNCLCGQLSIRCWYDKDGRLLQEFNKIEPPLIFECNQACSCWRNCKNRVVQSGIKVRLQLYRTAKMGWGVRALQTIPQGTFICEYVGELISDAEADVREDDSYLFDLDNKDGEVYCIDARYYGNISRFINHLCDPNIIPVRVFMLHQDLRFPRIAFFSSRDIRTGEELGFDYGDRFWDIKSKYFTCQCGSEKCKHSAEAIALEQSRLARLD
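AlphaScreen detection with an anti-monomethyl H3K9 antibody quantified product after a 2 h room-temperature reaction containing 500 nM biotinylated H3K9 peptide, 20 µM SAM and 20 nM enzyme, which had been preincubated 15 min with compound.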
HP1b binding inh = HP1-beta chromodomain-methylated histone interaction inhibition. P83916. actives 0.56% (n = 390,000). AlphaScreen HP1-beta / biotin-H3K9me3 peptide binding. Potency, µM (top dose mostly 114 µM), inactives show top-dose activity change, negative = inhibition, usual class: inhibitors. AID 540317; note: nearly all actives have a fitted effect of over 70% in size
Target sequence (P83916 whole entry, looked up): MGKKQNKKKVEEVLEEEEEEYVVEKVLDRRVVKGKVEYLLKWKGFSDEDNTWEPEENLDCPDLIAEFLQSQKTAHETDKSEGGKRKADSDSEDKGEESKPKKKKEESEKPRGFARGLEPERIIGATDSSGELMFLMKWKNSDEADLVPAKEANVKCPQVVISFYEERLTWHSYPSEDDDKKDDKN
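HP1-beta protein (50 nM final) preincubated 30 min at room temperature with biotinylated H3(1-18)K9me3 peptide (50 nM) in PBS pH 7.4, 0.01% Tween-20, then compound added for 30 min. AlphaScreen streptavidin donor/nickel chelate acceptor beads (10 ug/mL final), 30 min dark, luminescence read.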
BAZ2B inh = inhibitors of human BAZ2B bromodomain; Q9UIF8; AlphaScreen BAZ2B-H3K14Ac peptide displacement; Potency, µM (titrated, usually from 114 µM), for the others: at the top dose activity change, negative = inhibition, hits mostly inhibitors; actives 4.4% (n = 360,000); AID 504333; note: % is set by controls: 0 for no effect and ±100 for the full control effect; nearly all actives have a fitted effect of over 60% in size
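Complex of BAZ2B and biotin-H3K14Ac (50 nM apiece) forms over 30 min at RT, then faces library compounds up to 110 uM for another 30 min; AlphaScreen beads added, 20 min dark incubation, luminescence read.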
JMJD2A Tudor = blocks the human JMJD2A Tudor domain; O75164; AID 504339; actives 4.4% (n = 390,000); AlphaScreen JMJD2A-Tudor / H3K4me3 peptide binding; Potency, µM (highest dose often 114 µM), inactives show at the highest dose activity change, negative = inhibition, hits mostly inhibitors; note: % is set by controls: 0 for no effect and ±100 for the full control effect; nearly all actives have a fitted effect of over 50% in size
GLS inh = blocks human kidney-isoform glutaminase activity; O94925; GLS enzymatic activity, qHTS titration; Potency, µM (titrated, usually from 45.5 µM), without a hit: at the top dose activity change, negative = inhibition, hits mostly inhibitors; actives 0.21% (n = 410,000); AID 624170; note: % is set by controls: 0 for no effect and ±100 for the full control effect
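Assay buffer: 45 mM KH2PO4 pH 8.2, 0.02% Tween-20. hKGA acts on L-glutamine (1 mM solution added); product glutamate is reported by an oxidase/peroxidase Amplex Red coupling, with fluorescence taken at baseline and 30 min.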
Starred values were filed as active, the others as inactive; u = inconclusive; x = not tested or not shown; ! = not active in a repeat; [ ] = dose if it differs, or a comment. Calls come from the whole dose curve; as a rule, active = well fitted curve in the direction sought with a large enough effect; inconclusive = small, poorly fitted or top-dose-only effect, or another doubt; inactive = no such curve, though single readings can be large; an effect the other way counts as inactive or inconclusive. Potency is the fitted concentration of half-maximal effect.

SMILES	G9a block	HP1b binding inh	BAZ2B inh	JMJD2A Tudor	GLS inh
c1csc(-c2nnc(N3CCOCC3)c3ccccc23)c1	40µM*	1%	-27%	-2%[11.4 µM]	17%
COc1ccc(C2CC(=O)N3CN(C4CCCCC4)CSC3=C2C#N)c(OC)c1 (stereo not given)	2.5µM*	u	x	3.5µM*	11%
COc1ccc(N2CCN(CC(=O)Nc3ccc(C)c(C)c3)CC2)cc1	u	-5%	u	u	25%
O=C(NN1CCOCC1)c1ccccc1F	x	29%	0%	-11%	-11%
COc1cc(C=NNC(=O)c2ccccc2-n2cccc2)ccc1O	x	7%	x	-21%	13µM*
Cc1ccc(-n2c(Cn3nc(C(F)(F)F)cc3C)n[nH]c2=S)cc1	u	3%	-25%	56µM*	2%
c1ccc(NCc2ccccn2)cc1	4%	17%	79µM*	-32%	4%
Cc1ccc(OCC(=O)Nc2ccc(C(=O)Nc3ccccc3C(=O)O)cc2)cc1C	x	x	x	x	19%
O=C(c1ccccc1Cl)N1CCN(c2ncccn2)CC1	x	19%	x	7%	-29%
Cc1cccc(C)c1OCCCCN1CCCCC1	79µM*	u	u	28µM*	-7%
CC(=O)n1cc(CO)c2ccccc21	7%[12.7 µM]	38%	3%	-10%	-5%
Cc1cc(C)n(-c2ccc(C(=O)Nc3ccc(N4CCOCC4)cc3)cc2)n1	56µM*	24%	-27%	-25%	-6%
CCCc1cc2nnc(SCC(=O)N(C)C3CCCCC3)n2c(N)n1	-12%[59 µM]	24%	0%	0%	-20%
CN1CCN(Cc2nc3ccccc3c(=O)n2Cc2nc(-c3ccccc3F)cs2)CC1	35µM*	-7%	-29%	-22%	0%
CCc1cccc(NC(c2nnc(-c3ccccc3)o2)c2ccc(F)cc2Cl)c1 (stereo not given)	5%[59 µM]	25%	7%	3%	4%
O=C(Cc1ccccc1)NC1CC(=O)N(c2ccc3c(c2)OCCO3)C1 (stereo not given)	4%[59 µM]	54%	6%	-11%	4%
COc1ccc(N2CCN(C(=O)COC(=O)c3cccc(S(=O)(=O)Nc4cccc(C)c4)c3)CC2)cc1	10µM*	-25%	-36%	u	23%
Cc1nnc(SCc2ccc([N+](=O)[O-])cc2)o1	-8%	-24%	u	13µM*	u
COC(=O)c1ccc(C2Nc3ccc(/C(C)=N/NC(=O)C(OC)c4ccccc4)cc3C3C=CCC32)cc1 (stereo not given)	7.1µM*	-21%	56µM*	79µM*	13%
C#Cc1ccc([C@@H]2C=C(C(=O)OCC=C)O[C@H](OCCCCO)C2)cc1	u	30%	50µM*	-34%	-4%
CCn1c(C(=O)OC)cc2c1ccn2-c1ccc(F)cc1	u	u	13µM*	3.2µM*	u
Cc1cc(NS(=O)(=O)c2ccc(NC(=O)COc3c(C)cc(Br)cc3C)cc2)no1	56µM*!	28%	-34%	-11%	7.9µM*
Cc1cc(/C([O-])=C(/C(=S)Nc2ccccc2)[n+]2ccccc2)c(C)n1-c1ccccc1	50µM*	u	u	x	11%
Clc1ccccc1-c1ncc2ccccn12	u	u	56µM*	18µM*	-1%
COc1cccc(CNC(=O)Cn2c(C)c3cnn(-c4ccccc4)c(=O)c3c2C)c1	8%[59 µM]	25%	1%	-4%	7%
SMILES	G9a block	HP1b binding inh	BAZ2B inh	JMJD2A Tudor	GLS inh
CN(C)CCN1C(=O)C(=O)/C(=C(/O)c2ccc3c(c2)OCCO3)C1c1ccccn1 (stereo not given)	32µM*	26%	56µM*	-31%	-11%
Clc1cccc(-c2nc3ccccn3c2Nc2ccc3c(c2)OCCO3)c1	u	u	11µM*	22µM*	31%
O=C(Cc1ccc(F)cc1)Nc1nnc2n1CCS2	10µM*	6%[57 µM]	56µM*	u	-16%
COc1cccc(CN2CCC(C(=O)N3CCN(Cc4ccc5c(c4)OCO5)CC3)CC2)c1OC	1%	u	-13%	3.2µM*	6%
CCc1ccc(Cn2ncc3c(C(=O)O)cc(C)nc32)cc1	x	0%[57 µM]	x	u	-10%
COC(=O)c1sc(SC)c(S(=O)(=O)C(C)C)c1N	x	51%	-11%	-18%	0%
C=CCOC(=O)/C=C/C(=O)NC(N)=O	8.9µM*	18µM*	0%	u	3%
CCOC(=O)/C(=N/Nc1ccccc1)N1CCCc2ccccc21	u	12%	u	-22%	44%
O=C(O)C1CSC2(CCN(Cc3ccccc3)CC2)N1 (stereo not given)	7.1µM*	u	56µM*	10µM*	-1%
CCc1nnc(NC(=O)c2cc(C)nc3ccccc23)s1	u	13%	-18%	-17%	2%
Cc1ccc(S(=O)(=O)NN2CCCCCC2)cc1	x	x	x	x	12%
COc1ccc(Cn2c(=O)c3oc4ccccc4c3n(Cc3ccccc3)c2=O)cc1	2%[59 µM]	28%	-1%	-4%	-5%
COc1ccc(NC(=O)CN2CCN(S(=O)(=O)c3ccc(Cl)cc3)CC2)cc1Cl	11%[59 µM]	18%	2%	-11%	-1%
CN(C)CCOCCOc1ccccc1-c1ccccc1	-34%[0.501 µM]	u	20µM*	2.8µM*	-1%
O=C(NC(=O)c1cc([N+](=O)[O-])ccc1Cl)C1=C(N2CCCC2)COC1=O	x	31%	x	-16%	-1%
CCC(=O)NC1=C(NC(C)c2ccccc2)C(=O)c2ccccc2C1=O (stereo not given)	u	1%	u	-29%	1%
Cn1cnc2nc(NCCO)nc(NCc3ccccc3)c21	31%[59 µM]	x	x	x	x
Cc1ccccc1-c1noc(-c2ccc(NCc3ccco3)c([N+](=O)[O-])c2)n1	u	36%	-4%	u	-4%
CCOc1ccccc1C1C(C#N)=C(N)Oc2cc(C)n(Cc3ccccn3)c(=O)c21 (stereo not given)	50µM*	31%	1%	-8%	28%
N#C/C(C(=O)c1ccccc1)=C1/SC=C(N)N1c1ccccc1	u	x	45µM*	x	x
O=C(NCC(=O)N(CCc1ccccc1)C(C(=O)NC1CCCCC1)c1ccncc1)c1ccco1 (stereo not given)	40µM*	38%	6%	-9%	1%
CC1CCCCN1S(=O)(=O)c1ccc(C(=O)Nc2nnc(-c3ccco3)o2)cc1 (stereo not given)	x	27%	89µM*	-10%	14%
CN1CCC(N(C)CC(=O)Nc2ccc3c(c2)OC(F)(F)O3)CC1	x	u	45µM*	2µM*	1%
Cc1ccc(C2(C)NC(=O)N(CC(=O)Nc3ccc(N4CCOCC4)cc3N3CCOCC3)C2=O)cc1 (stereo not given)	-6%[0.501 µM]	20%	-27%	-13%	23%
Cc1ccc(/C=N/n2c(-c3cccc(Cl)c3)n[nH]c2=S)o1	1µM*	7%	-11%	u	-4%
CC1=C(C(=O)OCc2ccccc2)C(c2ccc([N+](=O)[O-])cc2)NC(=O)N1C (stereo not given)	1%	18%	-30%	-23%	-7%
C=CCN(CC=C)C(=O)c1c(OC)cccc1OC	9%	26%	7%	-18%	2%

Screening data as filed in PubChem BioAssay.
